Values joined by “and” are separate entries in the source; they are usually repeats but may differ in a detail not shown here. Equal values may be shown once. Screen size: about 5,500 compounds; about 2,000 (36%) were called active. Roughly 18% stayed inconclusive and do not appear here. No stated cut-off is given here; in the data, active means normalized growth mostly below about 0.91 (no sharp cut-off); inconclusive means no clear call, values can overlap the other calls; inactive means mostly above about 0.92. Some of the results follow.
Experiment: chemical genetic growth profiling, strain panel (AID 1159580);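 further: tested at 20 µM; growth read once vehicle control cultures reached saturation at 30 °C; 1 = growth at the plate median or of vehicle wells; lower values mean less growth of the strain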
Conditions: S. cerevisiae deletion strains, growth OD

Measured: normalized growth

Cc1ccccc1OCC(O)CO (centres undefined)
inactive: locus YAL013W, strain DEP1, hits give low values 1.02 | locus YAL021C, strain ccr4, hits give low values 0.971 | locus YAL026C, strain drs2, hits give low values 0.974 | locus YAL030W, strain snc1, hits give low values 0.967 | locus YBL061C, strain skt5, hits give low values 0.962 | locus YBR009C, strain hhf1, hits give low values 0.985 | locus YBR021W, strain FUR4, hits give low values 1.03 | locus YBR023C, strain chs3, hits give low values 0.964 | locus YBR171W, strain sec66, hits give low values 0.973 | locus YBR229C, strain ROT2, hits give low values 1.02 | locus YBR231C, strain swc5, hits give low values 0.98 | locus YBR279W, strain paf1, hits give low values 0.974 | locus YCL011C, strain gbp2, hits give low values 0.971 | locus YCL016C, strain dcc1, hits give low values 0.967 | locus YCL029C, strain bik1, hits give low values 0.998 | locus YCL061C, strain MRC1, hits give low values 0.993 | locus YCL069W, strain vba3, hits give low values 0.981 | locus YCR088W, strain abp1, hits give low values 0.969 | locus YDL005C, strain med2, hits give low values 0.976 | locus YDL035C, strain GPR1, hits give low values 1.03 | locus YDL040C, strain nat1, hits give low values 0.967 | locus YDL074C, strain BRE1, hits give low values 1.05 | locus YDL101C, strain DUN1, hits give low values 1.03 | locus YDL134C, strain PPH21, hits give low values 1.04 | locus YDL185W, strain tfp1, hits give low values 0.99 | locus YDL192W, strain arf1, hits give low values 0.991 | locus YDR001C, strain nth1, hits give low values 0.983 | locus YDR069C, strain doa4, hits give low values 0.966 | locus YDR101C, strain arx1, hits give low values 1 | locus YDR137W, strain rgp1, hits give low values 0.997 | locus YDR159W, strain sac3, hits give low values 0.977 | locus YDR162C, strain NBP2, hits give low values 1.02 | locus YDR195W, strain ref2 0.957 | locus YDR297W, strain sur2, hits give low values 0.978 | locus YDR318W, strain mcm21, hits give low values 1.01 | locus YDR334W, strain swr1, hits give low values 0.964 | locus YDR335W, strain msn5, hits give low values 0.988 | locus YDR388W, hits give low values 0.987 | locus YDR392W, strain spt3, hits give low values 0.981 | locus YDR502C, strain sam2, hits give low values 0.99 | locus YEL003W, strain gim4, hits give low values 0.97 | locus YEL037C, strain rad23, hits give low values 0.969 | locus YEL061C, strain CIN8 (second series), hits give low values 0.968 | locus YEL061C, strain CIN8, hits give low values 1.01 | locus YER015W, strain faa2, hits give low values 0.976 | locus YER016W, strain bim1, hits give low values 0.988 | locus YER110C, hits give low values 0.99 | locus YER111C, strain swi4, hits give low values 0.97 | locus YER155C, strain BEM2 (second series), hits give low values 0.969 | locus YER155C, strain BEM2, hits give low values 1.01 | locus YER167W, strain BCK2, hits give low values 1.01 | locus YFR010W, strain ubp6, hits give low values 0.972 | locus YGL078C, strain dbp3, hits give low values 1 | locus YGL086W, strain mad1, hits give low values 1.01 | locus YGL167C, strain pmr1, hits give low values 0.969 | locus YGL173C, strain kem1, hits give low values 0.969 | locus YGL227W, strain vid30, hits give low values 0.976 | locus YGL240W, strain doc1, hits give low values 0.971 | locus YGL248W, strain PDE1, hits give low values 1.03 | locus YGL253W, strain hxk2, hits give low values 0.971 | locus YGR135W, strain pre9, hits give low values 0.99 | locus YGR229C, strain SMI1, hits give low values 1.03 | locus YGR252W, strain gcn5, hits give low values 0.989 | locus YHR013C, strain ard1, hits give low values 0.965 | locus YHR027C, strain rpn1, hits give low values 0.969 | locus YHR030C, strain SLT2, hits give low values 1.01 and 0.978 | locus YHR079C, strain IRE1 (second series), hits give low values 0.992 | locus YHR079C, strain IRE1, hits give low values 0.973 | locus YHR094C, strain hxt1, hits give low values 0.986 | locus YHR129C, strain ARP1, hits give low values 1.02 | locus YHR142W, strain chs7, hits give low values 0.964 | locus YHR200W, strain rpn10, hits give low values 1 | locus YIL066C, strain RNR3, hits give low values 1.04 | locus YIL073C, strain SPO22, hits give low values 1.08 | locus YIL125W, strain kgd1, hits give low values 0.99 | locus YIR030C, strain dcg1, hits give low values 0.989 | locus YJL092W, strain hpr5, hits give low values 0.99 | locus YJL095W, strain BCK1 (second series), hits give low values 0.977 | locus YJL095W, strain BCK1, hits give low values 1.05 and 0.98 | locus YJL115W, strain asf1, hits give low values 0.977 | locus YJL129C, strain trk1, hits give low values 0.971 | locus YJL134W, strain LCB3, hits give low values 1.01 | locus YJL154C, strain vps35, hits give low values 0.973 | locus YJL164C, strain tpk1, hits give low values 0.969 | locus YJL166W, strain qcr8, hits give low values 0.978 | locus YJL168C, strain set2, hits give low values 0.991 | locus YJL187C, strain SWE1 (second series), hits give low values 1.03 | locus YJL187C, strain SWE1, hits give low values 0.979 | locus YJR043C, strain POL32, hits give low values 1.02

— PubChem BioAssay AID1159580 (chemical genetic matrix, 2015)
